Data on 40 compounds can be found in PubChem BioAssay (NCI).

About 83,000 compounds went through this panel and 20% of them were active in at least one assay; those are over-represented in the sample as a whole.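 48-hour exposure, single concentration, 96-well plates; percent growth endpoint where 0 means no net growth. Active: below 10.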 A number with no mark means an inactive call. Calls of active or inactive are those of the source.

The assay deals with 786-0 renal. Briefly: NCI-60 one-dose screen, 48 h (100 = growth as untreated, 0 = no growth, -100 = all killed). Conditions: 10 µM.
`CCN1CCN(CCC(=O)Nc2cccc(-n3cc(-c4ccncc4)c(-c4ccc(Cl)c(OC)c4)n3)c2)CC1`: the growth is -47.6% (active).
In the case of `O=C1/C=C/[C@@H](O)[C@@H]2C[C@@H](O)C[C@H]2/C=C/CCC[C@H](C(F)(F)F)O1` it was -11.6% (active); in that of `CC[C@@H](C(=O)[C@@H](C)[C@@H](O)[C@H](C)[C@@H]1O[C@@H]([C@@H](CC)C(=O)N(CC)CC)CC[C@@H]1C)C1O[C@]2(C=CC(=O)[C@]3(CC[C@@](C)([C@H]4CC[C@](O)(CC)[C@H](C)O4)O3)O2)[C@H](C)C[C@@H]1C` (stereo not given in full), 34.6%.
With `COc1ccc(-c2cc(-c3ccc(Cl)cc3)nc(SCCCCCCC(=O)NO)n2)cc1OC`, the growth was 51.3%.
In the case of `N#CCc1csc(Cc2ccccc2)n1`, the growth was 108%.
Turning to `CC(C)(C)OC(=O)CN1CCc2c(sc3ncnc(N/N=C/c4ccccc4Br)c23)C1`, the growth was 77%.
On to `CC(CN(C)C)Oc1ccccc1NC1=C(Cl)C(=O)C(Nc2ccccc2OC(C)CN(C)C)=C(Cl)C1=O` (stereo not given), for which the growth is -71.5% (active).
Consider `Nc1ccn(Cc2nnc(CCC(=O)c3nc4ccccc4[nH]3)o2)c(=O)n1`, for which the growth is 97.2%.
On to `CC(C)(C)OC(=O)CN1CCc2c(sc3ncnc(N/N=C/c4cccc5ccccc45)c23)C1`, for which the growth was 44.1%.
Take `CCOC(=O)c1cc(C(=O)c2ccc(Cl)cc2)n2ccc(-c3cc[n+](CC(=O)c4ccc(OC)cc4)cc3)cc12`: the growth was 9.1% (active).
As to `NS(=O)(=O)Oc1ccc(NC(=O)C2CCCCCC2)cc1`, the growth was 107%.
Turning to `NNC(=O)Oc1c(Cl)cc(Cl)cc1[N+](=O)[O-]`, the growth is 105%.
`O=C1c2ccccc2C(=O)c2c1ccc(C(Br)Br)c2[N+](=O)[O-]`: the growth is 21.1%.
In the case of `COc1ccc(NC(=O)C2CC3C=CC2C3)c([N+](=O)[O-])c1` (stereo not given), the growth is 123%.
For the compound `CC[C@@H](C(=O)[C@H](C)[C@H](O)[C@@H](C)[C@H]1O[C@H]([C@@H](CC)C(=O)N(CC)CC)CC[C@H]1C)C1O[C@]2(C=C[C@@H](O)[C@]3(CC[C@@](C)([C@H]4CC[C@](O)(CC)[C@H](C)O4)O3)O2)[C@H](C)C[C@@H]1C` (stereo not given in full), the growth is 33.5%.
As to `COc1cc(-c2nn(-c3cccc(NC(=O)NCCNC(=O)c4cccc(C(F)(F)F)c4)c3)cc2-c2ccncc2)ccc1Cl`, the growth is 17.4%.
With `O=C(O)c1cc([N+](=O)[O-])ccc1Oc1ccccc1`, the growth was 104%.
As for `CCOC(=O)c1cc(C(=O)c2cc(OC)c(OC)c(OC)c2)n2nc(C)ccc12`, the growth is 54.4%.
Then `CC[C@@H](C(=O)[C@@H](C)[C@@H](O)[C@H](C)[C@@H]1O[C@@H]([C@@H](CC)C(=O)O)CC[C@@H]1C)C1O[C@]2(C=CC(=O)[C@]3(CC[C@@](C)([C@H]4CC[C@](O)(CC)[C@H](C)O4)O3)O2)[C@H](C)C[C@@H]1C` (stereo not given in full), with 24.7%; and `Cc1ccc(S(=O)(=O)N(C)CCCCCC(=O)O)cc1`, with 95.3%; and `COc1ccc(C2=Cn3c(CCC(=O)c4nc5ccccc5[nH]4)nnc3SC2)cc1`, with 104%.
Then `CCCN(CCC)C(=O)[C@H](CC)[C@@H]1CC[C@@H](C)[C@@H]([C@H](C)[C@@H](O)[C@@H](C)C(=O)[C@H](CC)C2O[C@]3(C=C[C@@H](O)[C@]4(CC[C@@](C)([C@H]5CC[C@](O)(CC)[C@H](C)O5)O4)O3)[C@H](C)C[C@@H]2C)O1` (stereo not given in full), with 15.8%; and `OCC1OC(n2cnc3c(NCc4ccco4)ncnc32)C(O)C1O` (stereo not given), with 18.2%; and `CC[C@@H](C(=O)[C@H](C)[C@H](O)[C@@H](C)[C@H]1O[C@H]([C@@H](CC)C(=O)O)CC[C@H]1C)C1O[C@]2(C=C[C@@H](O)[C@]3(CC[C@@](C)([C@H]4CC[C@](O)(CC)[C@H](C)O4)O3)O2)[C@H](C)C[C@@H]1C` (stereo not given in full), with 27.1%.
In the case of `O=C(/C=C/c1cccc(B(O)O)c1)c1cccc(B(O)O)c1` it was -88.6% (active); in that of `Cc1ccc(Cl)cc1NC(=O)CCl`, 81.2%.
On to `COc1cc(/C=C/c2cc(/C=C/c3ccc(O)c(OC)c3)nc(N)n2)ccc1O`, for which the growth is -58.9% (active).
`C/C(=N\O)c1ccc(NC(=O)CSc2nnc(-c3ccccc3)n2-c2ccccc2)cc1`: the growth is 80.5%.
Consider `O=C(NCCCNS(=O)(=O)c1ccc(Cl)cc1)Nc1ccc(-n2cc(-c3ccncc3)c(-c3ccc(Cl)c(O)c3)n2)cc1`, for which the growth is 1.59% (active).
With `CS(=O)(=O)c1nccc(-c2c(-c3cccc(OCCN4CCOCC4)c3)nc3sccn23)n1`, the growth was 90.6%.
On to `C=CCSC(CC)(CC)C(=O)NC`, for which the growth is 104%.
In the case of `CCn1c(SC/C(=N/O)c2ccccc2)nnc1-c1ccccc1` it was 105%; in that of `CCN(CC)CCOc1ccc2c(c1O)C(=O)c1ccccc1C2=O`, 80.1%; in that of `CS(=O)(=O)c1nccc(-c2c(-c3cccc(O)c3)nc3sccn23)n1`, 77.2%.
Then `CC(=O)[C@H]1CC[C@]2(C)[C@@H]1CC[C@@H]1[C@@]3(C)CC(CCC#N)(CCC#N)C(=O)C(C)(C)[C@@H]3CC[C@]12C`, with 101%.
As to `COc1cc(-c2nn(-c3cccc(NC(=O)CN4CCOCC4)c3)cc2-c2cccnc2)ccc1Cl`, the growth is 94.6%.
Then `CNS(=O)(=O)Oc1ccc(-c2sc3cc(OS(=O)(=O)NC)ccc3c2C(=O)c2ccc(OCCN3CCCCC3)cc2)cc1`, with 73.5%; and `Clc1ccc(/C=C2\CCCC3C2=Nc2ccccc2NC3c2ccc(Cl)cc2)cc1` (stereo not given), with 114%.
In the case of `CCOS(=O)(=O)c1c(C(C)C)cc(C(C)C)cc1C(C)C` it was 105%.
`COc1cc(/C=C/c2cc(/C=C/c3ccc(O)c(OC)c3)n(C(=O)Nc3ccccc3Cl)n2)ccc1O`: the growth is -14.8% (active).
